# PglD DTNB – blocks C. jejuni PglD acetyltransferase activity | hit rate 0.098% among 360,000 | inhibition, % at 12.5 µM | purified PglD enzyme, DTNB colorimetric CoA detection; in the data active means inhibition above about 16%, passing the limit was not always enough
# ARNT TACC3 PPI – ARNT/TACC3 interaction disruption. Q9Y6A5. AlphaScreen His-ARNT PAS-B/GST-TACC3 binding, luminescence; TACC3 fragment carries E629A point mutation. inhibition, % at 9.99 µM. hit rate 0.66% among 390,000. AID 623870;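 active means mean inhibition of replicates at least 50% and at least half of replicates each reaching 50%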;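 further: 0% = complete ARNT plus TACC3 wells and 100% = ARNT alone without TACC3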
# ERp5 inh – blocks human ERp5 reductase activity on insulin | hit rate 0.05% among 350,000 | inhibition, % at 9.99 µM | AID 651711 | ERp5 insulin aggregation, absorbance 650 nm, 90 min;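 active means mean replicate inhibition above about 25%, with every replicate also reaching it, limit read from the data, passing the limit was not always enough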
# CendR NRP1 mod – modulators of CendR peptide binding to human neuropilin-1; O14786; FAM-RPARPAR peptide binding to NRP-1, fluorescence polarization; inhibition, % at 25 µM; hit rate 0.85% among 360,000;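 active means inhibition or corrected inhibition above about 18%, plus a signal ratio from 0.5 to 1.5, limit read from the data, passing the limit was not always enough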
# PDI turbidity – blocks human protein disulfide isomerase activity; P07237; hit rate 0.052% among 350,000; PDI insulin aggregation turbidity, A650, 90 min; inhibition, % at 10 µM; AID 588391;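 active means mean inhibition across replicates of 30% or more, whatever share of single replicates reach that level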
# Target sequence (P07237 whole entry, looked up): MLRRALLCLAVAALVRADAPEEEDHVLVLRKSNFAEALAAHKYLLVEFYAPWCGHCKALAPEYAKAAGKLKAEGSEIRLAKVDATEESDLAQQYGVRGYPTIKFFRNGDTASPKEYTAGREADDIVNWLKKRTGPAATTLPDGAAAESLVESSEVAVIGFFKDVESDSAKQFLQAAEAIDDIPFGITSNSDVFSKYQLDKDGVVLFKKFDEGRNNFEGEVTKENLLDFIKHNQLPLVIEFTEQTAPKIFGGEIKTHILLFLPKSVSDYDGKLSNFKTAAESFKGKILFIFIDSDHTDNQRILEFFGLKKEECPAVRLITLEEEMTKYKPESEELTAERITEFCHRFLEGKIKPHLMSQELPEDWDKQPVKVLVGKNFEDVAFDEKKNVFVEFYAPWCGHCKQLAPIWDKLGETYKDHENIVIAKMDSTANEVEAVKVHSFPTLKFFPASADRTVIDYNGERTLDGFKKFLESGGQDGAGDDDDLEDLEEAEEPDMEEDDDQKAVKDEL
# ALR H2O2 inh – blocks human ALR sulfhydryl oxidase activity | P55789 | purified ALR, DTT oxidation, H2O2 HRP-luminol luminescence | inhibition, % (concentration not given with the values) | hit rate 3.8% among 290,000 | AID 485317;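 active means mean replicate inhibition above about 79%, with every replicate also reaching it, limit read from the data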
# ARNT Alpha ctr – AlphaScreen artifact in ARNT/TACC3 counter-screen; shares compounds with ARNT TACC3 PPI; His-ARNT PASB-GST AlphaScreen artifact counter-screen, luminescence; AC50, µM (series often up to 68 µM), for the others: at the highest dose activity change, negative = signal decrease; hit rate 50% among 1,200;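 active means every separate test run was called active for a drop in luminescence, with AC50 within twice the top valid dose, actives reach about 71 µM in these data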
# Numbers without * were called inactive; / = not tested or not shown; [ ] = remark or other dose. The full list was thinned out, with hits kept by preference.
SMILES,PglD DTNB,ARNT TACC3 PPI,ERp5 inh,CendR NRP1 mod,PDI turbidity,ALR H2O2 inh,ARNT Alpha ctr
COCC#Cc1cnc2c(c1)C(=O)N([C@@H](C)CO)C[C@H](C)[C@H](CN(C)C(=O)C1CCC1)O2,5,/,5,/,/,/,/
COc1cc2c(cc1O)C(Cc1ccc(O)cc1)[N+](C)([O-])CC2 (centres undefined),3,-2,-3,3,6,26,/
CC(C)(C)C1=CC(=Nc2ccccc2N)C=C(C(C)(C)C)C1=O,/,54*,-2,7,9,-18,1.5µM*
CCN(C(=O)CSc1nccn1C)c1cccc2ccccc12,-2,68*,0,-10,-11,/,3%
O=C(NCCCN1CCOCC1)c1cc(-c2ccccc2)on1,2,0,1,6,12,-4,10%[38 µM]
CCOc1cc(CNCc2ccccn2)cc(Cl)c1OCC,8,53*,3,-3,1,-4,-21%
COc1cc(CNCc2ccccn2)ccc1OCc1ccc(Cl)cc1Cl,/,55*,/,3,4,-15,-39%
Cc1ccc(S(=O)(=O)N(C)C[C@H]2Oc3c(NC(=O)Nc4ccc5c(c4)OCO5)cccc3C(=O)N([C@H](C)CO)C[C@@H]2C)cc1,0,-8,-7,/,/,/,/
COc1cccc(C#Cc2ccc3c(c2)O[C@H](CN(C)C)[C@@H](C)CN([C@H](C)CO)S3(=O)=O)c1,1,3,-5,/,/,/,/
CCOc1cc(CNCc2ccccn2)cc(Cl)c1OC,0,53*,3,7,7,0,-30%
COc1ccc(NC(=O)Nc2ccc3c(c2)C(=O)N([C@H](C)CO)C[C@H](C)[C@H](CN(C)C(=O)Nc2ccc(C(F)(F)F)cc2)O3)cc1,-7,/,2,/,/,/,/
CCOCCCNC(=O)C(c1ccccc1)N(Cc1cccs1)C(=O)c1ccccc1O (centres undefined),/,-35,5,9,1,-1,/
CCN1CCN(c2c(Cl)cccc2NC(=O)c2cccs2)CC1,-5,-2,-6,-14,6,-1,/
CCCC#Cc1ccc([C@@H]2[C@@H](CO)N3C(=O)CN(C(=O)c4ccc(F)cc4)C[C@H]23)cc1,/,/,-2,/,/,/,/
COc1ccc(CCNC(=O)CSc2nnc(Cc3csc(N)n3)n2C)cc1OC,/,28*,/,-6,-7,-1,-10%
O=C(Nc1cc(F)ccc1F)N1C[C@@H]2[C@H](c3ccccc31)[C@H](CO)N2CC1CCCC1,0,-1,9,/,/,/,/
O=C(c1ccncc1)N1C[C@@H]2[C@H](c3ccccc31)[C@@H](CO)N2Cc1ccc(F)cc1,2,1,-3,/,/,/,/
O=C(/C=C\Nc1ccc2c(c1)OCO2)c1ccc(Cl)s1,-2,-15,3,-183,0,-3,/
c1ccc(-c2nnc(-c3ccccn3)nc2NCc2ccccn2)cc1,/,/,/,/,/,/,0.7µM*
CC(=O)Nc1cccc(C(=O)O)n1,/,59*,-3,8,-2,0,-20%
c1ccc(-c2nnc(-c3ccccn3)nc2NCC2CCCCC2)cc1,/,/,/,/,/,/,3.1µM*
Cc1cc(N/N=C/c2ccc(N(C)C)cc2)c2ccccc2n1,-6,-2,0,10,-3,54,/
COCC(=O)Nc1ccc2c(c1)[C@@H]1C[C@H](CC(=O)NCCc3ccccc3)O[C@H](CO)[C@@H]1O2,4,-1,-9,/,/,/,/
N#CCC(=O)N/N=C\c1ccccc1OC/C=C/c1ccccc1,-4,64*,2,-4,-5,-1,55µM*
Cc1ccc(NC(=S)NCCN2CCOCC2)cc1C,-2,2,/,-4,-8,-3,/
SMILES,PglD DTNB,ARNT TACC3 PPI,ERp5 inh,CendR NRP1 mod,PDI turbidity,ALR H2O2 inh,ARNT Alpha ctr
COCC(=O)N(C)C[C@@H]1Oc2ncc(-c3ccc(C#N)cc3)cc2C(=O)N([C@H](C)CO)C[C@H]1C,-3,20,6,/,/,/,/
COc1cccc(OCC(O)CN2CCN(c3ccc(Cl)cc3)CC2)c1 (centres undefined),-11,-1,-2,-3,8,45,/
CC(=O)N1[C@H](CO)[C@H](c2ccc(C3=CCCC3)cc2)[C@@H]1CNC(=O)CC1CC1,/,/,1,/,/,/,/
COc1ccc(-c2cnc3c(c2)C(=O)N([C@@H](C)CO)C[C@@H](C)[C@@H](CN(C)C(=O)Cc2ccccn2)O3)cc1,-4,0,1,/,/,/,/
C[C@H](CO)N1C[C@H](C)[C@H](CN(C)C(=O)Nc2cccc3ccccc23)OCCCC[C@H](C)Oc2ccc(NC(=O)CCCN(C)C)cc2C1=O,2,59*,4,/,/,/,-23%[38 µM]
CCCn1c(C(C)Nc2nc(-c3ccc(Cl)c([N+](=O)[O-])c3)cs2)nc2ccccc21 (centres undefined),5,0,-6,-1,-2,-13,/
COc1ccc(N2C(=O)CSC2c2cccc(OC)c2OC)cc1 (centres undefined),/,/,/,10,-2,-2,/
N[C@@H]1CC[C@H](CCn2cc(-c3ccccn3)nn2)O[C@H]1CO,-9,75*,4,/,/,/,6.6µM*
CCOC(=O)CS(=O)(=O)c1nc(-c2ccc(F)cc2)cc(C(F)(F)F)n1,1,1,/,2,-4,34,/
CCCC(=O)NC(c1ccc(N(C)C)cc1)c1ccc2cccnc2c1O (centres undefined),-1,60*,-4,7,1,90*,18µM*
C[C@H]1CN([C@@H](C)CO)C(=O)c2cc(C#CC3(O)CCCC3)cnc2O[C@@H]1CN(C)Cc1ccccn1,5,-2,-2,/,/,/,/
C=CCN1c2ccccc2[C@]23C[C@@H](C(=O)OC)N(C(C)=O)C2=NC(C(=O)OC)=C(C(=O)OC)[C@H]13,8,9,/,-4,-2,2,/
S=C(NCCc1ccccc1)Nc1ccc(N2CCCCC2)cc1,0,18,3,2,0,46,/
CC(=O)Nc1ccc(Nc2cc(C)c3ccccc3n2)cc1,2,1,-7,6,0,/,/
COc1cc(/C=N/NC(=O)c2cncc(Br)c2)cc([N+](=O)[O-])c1O,-2,58*,-4,-101,1,7,36µM*
OCCN(Cc1cccnc1)Cc1ccccn1,-1,70*,-2,-23,3,/,15µM*
O=C(Nc1nc(-c2ccccn2)cs1)C1COc2ccccc2O1 (centres undefined),-4,71*,-5,7,-7,-3,29µM*

# From PubChem BioAssay
